The results in this text go back to PubChem BioAssay (NCATS).

For one assay, the system named is OV90. As to the kind of experiment: Primary qHTS to identify gynecologic anti-cancer compounds using libraries of approved drugs and bioactive compounds (AID 1345084). Also: nearly all actives have a fitted effect of over 55% in size. Also: potency is read from the fitted curve at half-maximal effect. As to activity change, negative = cytotoxicity: % is scaled to controls: 0 for no effect and ±100 for the full control effect. The following applies: Gynecologic cancer cell panel viability, ATPlite luminescence, 48 h; series mostly up to 57.5 µM. Put shortly:
(§1)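 48 h compound exposure at 37 C, 5% CO2; five-point qHTS. ATPlite luminescence readout of cell ATP.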
In general terms: qHTS replaces the single test concentration by a dilution series.

The subject of another assay is PA-1. Described as above. As to conditions: Gynecologic cancer cell panel viability, ATPlite luminescence, 48 h; series mostly up to 57.5 µM. An outline of the steps:
as §1
(In ATP-based viability assays light output follows the ATP content of the culture.)

In the next assay the test system is SKOV3. The description is as above. As to conditions: Gynecologic cancer cell panel viability, ATPlite luminescence, 48 h; series mostly up to 57.5 µM. An outline of the steps:
as §1

In a further assay the test system is Tov-21-G. The description is as above. The following applies: Gynecologic cancer cell panel viability, ATPlite luminescence, 48 h; series mostly up to 57.5 µM. An outline of the steps:
as §1

Another assay concerns Tov112D. The description is as above. The following applies: Gynecologic cancer cell panel viability, ATPlite luminescence, 48 h; series mostly up to 57.5 µM. An outline of the steps:
as §1

Assay [1] can be described thus: Drug repurposing screens with cells derived from glioblastoma tumor samples (AID 1345199). Also: nearly all actives have a fitted effect of over 40% in size. Also: potency is read from the fitted curve at half-maximal effect. As to activity, negative = cell killing: % is scaled to controls: 0 for no effect and ±100 for the full control effect. As to conditions: GBM patient neurospheres viability, ATP luminescence, 48 h. Put shortly:
(§2)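 Primary testing used CD133+ neurospheres from four GBM patients, seven concentrations, 48 h exposure and ATP-based viability; confirmation added three slower-growing patient lines.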

A further assay relates to astro. The description is as above. The following applies: viability, ATP luminescence, 48 h; series mostly up to 45.9 µM. Put shortly:
as §2

The target in assay [2] is Nuclear receptor subfamily 1 group I member 2 (Rattus norvegicus) (UniProt Q9R1A7). As to the kind of experiment: qHTS assay for small molecule activators of the rat pregnane X receptor (rPXR) signaling pathway (AID 651751; call rule not given here; also: 0% is about no effect). As to conditions: rPXR reporter cells, luciferase (One-Glo), 24 h.
Where [3] appears, read: at 45.9 µM (top of the series), tumour line B.
Where [4] appears, read: at 45.9 µM (top of the series), tumour line D.
Setting [5] is: at 46.1 µM (top of the series), tumour line C.
Where [6] appears, read: at 46 µM (top of the series), tumour line A.
The mark [7] stands for this setting: at 20 µM (top of the series), tumour line C.
The mark [8] stands for this setting: at 21.2 µM (top of the series), tumour line B.
The mark [9] stands for this setting: at 21.2 µM (top of the series), tumour line D.
Where [10] appears, read: at 21.3 µM (top of the series), tumour line A.

Several values for one entry are separate records, joined by “and”; a condition that tells them apart may be missing. Equal values may be shown once. Results filed as inconclusive are left out. More than one record can exist for a structure, and the calls need not agree. Activity calls are given as the source filed them. Unless noted, calls follow the shape of the dose curve; as a rule, active = well fitted curve in the direction sought with a large enough effect; inconclusive = small, poorly fitted or top-dose-only effect, or another doubt; inactive = no such curve, though single readings can be large; an effect the other way counts as inactive or inconclusive.

Chain of Nuclear receptor subfamily 1 group I member 2 (Rattus norvegicus) (Q9R1A7 whole entry, looked up): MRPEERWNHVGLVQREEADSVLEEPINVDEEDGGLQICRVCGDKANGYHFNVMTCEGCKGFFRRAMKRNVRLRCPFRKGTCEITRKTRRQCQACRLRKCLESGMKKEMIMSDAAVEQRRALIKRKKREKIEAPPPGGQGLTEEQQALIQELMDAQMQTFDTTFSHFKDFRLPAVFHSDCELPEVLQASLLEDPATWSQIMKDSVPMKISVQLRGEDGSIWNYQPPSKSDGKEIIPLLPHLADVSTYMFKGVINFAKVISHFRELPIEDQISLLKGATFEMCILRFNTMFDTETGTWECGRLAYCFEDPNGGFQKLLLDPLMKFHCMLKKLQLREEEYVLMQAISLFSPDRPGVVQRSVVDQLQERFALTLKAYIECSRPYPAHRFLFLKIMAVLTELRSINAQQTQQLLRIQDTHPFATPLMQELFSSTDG

Take `NC(=Nc1ccccc1)Nc1ccccc1`: the Potency in the assay on OV90 is 14.1 µM (active) and inactive; in assay [1] (tumour line A) it was 25.1 µM (active). Moreover, the Potency result in the assay with PA-1, in the assay on SKOV3, with Tov-21-G, in the assay with Tov112D and with astro was “inactive” throughout. Further, the activity, negative = cell killing in assay [1] (setting [3]) was -2.03% (inactive); in assay [1] (setting [4]), -11.9% (inactive); in assay [1] (setting [5]), 5.57% (inactive); in assay [1] (at 91.6 µM (top of the series), tumour line B), -24.2% (inactive); in assay [1] (at 91.6 µM (top of the series), tumour line D), -23% (inactive); in assay [1] (at 99.2 µM (top of the series), tumour line C) it was 19% (inactive). For the same molecule, the max response in assay [2] is -0.275% (inactive) and 5.17% (inactive).

On to `CCn1cc(C(=O)O)c(=O)c2cc3c(cc21)OCO3`, for which the Potency result in the assay on OV90, in the assay with PA-1, with SKOV3, in the assay on Tov-21-G and in the assay on Tov112D was “inactive” each time. The activity, negative = cell killing in assay [1] (setting [3]) was -1.33% (inactive); in assay [1] (setting [4]), -1.7% (inactive); in assay [1] (setting [6]), -12.9% (inactive); in assay [1] (setting [5]) it was -10% (inactive).

Regarding `CC(C)[N+](C)(CCOC(=O)C1c2ccccc2Oc2ccccc21)C(C)C`, the Potency result with OV90, with PA-1, in the assay on SKOV3, in the assay on Tov-21-G and in the assay with Tov112D was “inactive” in each case. Besides, the activity, negative = cell killing was -4.27% (inactive) in assay [1] (setting [3]), -14.8% (inactive) in assay [1] (setting [4]), -16.6% (inactive) in assay [1] (setting [6]) and -11.5% (inactive) in assay [1] (setting [5]).

Take `CN(C)C(=O)Oc1cccc([N+](C)(C)C)c1`: the Potency entry in the assay on OV90, in the assay on PA-1, with SKOV3, in the assay with Tov-21-G and in the assay on Tov112D was “inactive” throughout. Moreover, the activity, negative = cell killing is -0.104% (inactive) in assay [1] (setting [3]), 10.8% (inactive) in assay [1] (setting [4]), -24.8% (inactive) in assay [1] (setting [6]) and -4.3% (inactive) in assay [1] (setting [5]).

On to `O=C(O)CN(CCOCCOCCN(CC(=O)O)CC(=O)O)CC(=O)O`, for which the activity change, negative = cytotoxicity in the assay on OV90 is 2.64% [at 0.462 µM] (inactive); in the assay on PA-1 it was -1.54% [at 0.462 µM] (inactive); in the assay on SKOV3 it was 17.7% [at 0.462 µM] (inactive); in the assay on Tov-21-G, 1.63% [at 0.462 µM] (inactive); in the assay with Tov112D, 6.01% [at 0.462 µM] (inactive). Further, the activity, negative = cell killing in assay [1] (setting [3]) is -21% (inactive); in assay [1] (setting [4]), -7% (inactive); in assay [1] (setting [6]), -22.8% (inactive); in assay [1] (setting [5]), 4.28% (inactive).

As to `Cc1ccc(/C(=C\CN2CCCC2)c2ccccn2)cc1`, the Potency result in the assay on OV90, with PA-1, in the assay with SKOV3, in the assay with Tov-21-G and in the assay with Tov112D was “inactive” in each case. Besides, the figures for the activity, negative = cell killing in assay [1] (setting [3]), in assay [1] (setting [4]) and in assay [1] (setting [5]) were -22.4% (inactive), -28.9% (inactive) and 0.541% (inactive), respectively. Besides, in assay [1] (tumour line A), the Potency is 17.8 µM (active).

Take `C=CCc1ccccc1OCC(O)CNC(C)C` (centres undefined): the Potency entry in the assay with OV90, in the assay on PA-1, in the assay with SKOV3, in the assay with Tov-21-G and in the assay with Tov112D was “inactive” in each case. Moreover, the activity, negative = cell killing is -18% (inactive) in assay [1] (setting [3]), -4.74% (inactive) in assay [1] (setting [4]) and -6.66% (inactive) in assay [1] (setting [5]).

Turning to `O=C(O)CN(CCN(CC(=O)O)CC(=O)O)CCN(CC(=O)O)CC(=O)O`, the Potency entry with OV90, in the assay on PA-1, with SKOV3, in the assay with Tov-21-G and in the assay with Tov112D was “inactive” each time. The activity, negative = cell killing in assay [1] (setting [3]) is -4.92% (inactive); in assay [1] (setting [4]), -0.113% (inactive); in assay [1] (setting [5]), -9.95% (inactive).

For `Cc1nc2c([nH]1)c(=O)n(C)c(=O)n2Cc1ccco1`, the Potency entry with OV90, in the assay on PA-1, in the assay with SKOV3, in the assay on Tov-21-G and in the assay on Tov112D was “inactive” throughout. In addition, the figures for the activity, negative = cell killing in assay [1] (setting [3]), in assay [1] (setting [4]) and in assay [1] (setting [5]) were -4.62% (inactive), -3.2% (inactive) and -11.8% (inactive), respectively.

Regarding `CCCOc1ccccc1-c1nc2n[nH]nc2c(=O)[nH]1`, the Potency entry in the assay on OV90, with PA-1, in the assay with SKOV3, in the assay with Tov-21-G and with Tov112D was “inactive” throughout. The activity, negative = cell killing in assay [1] (setting [3]) was -4.45% (inactive); in assay [1] (setting [4]), -8.24% (inactive); in assay [1] (setting [6]), -28% (inactive); in assay [1] (setting [5]), -19% (inactive).

In the case of `Cc1ccc(Cl)c(Nc2ccccc2C(=O)O)c1Cl`, the Potency entry in the assay on OV90, with PA-1, with SKOV3, in the assay with Tov-21-G and in the assay with Tov112D was “inactive” throughout. Also, the activity, negative = cell killing in assay [1] (setting [3]) is -5.7% (inactive); in assay [1] (setting [4]) it was -0.35% (inactive); in assay [1] (setting [6]), -28.2% (inactive); in assay [1] (setting [5]) it was -24.9% (inactive).

As for `CN1CCN(CC(=O)N2c3ccccc3C(=O)Nc3cccnc32)CC1`, the activity change, negative = cytotoxicity in the assay on OV90 is 8.92% [at 6.55 µM] (inactive); with PA-1, 18.1% [at 6.55 µM] (inactive); with SKOV3 it was 8.94% [at 6.55 µM] (inactive); in the assay on Tov-21-G, 7.44% [at 6.55 µM] (inactive); in the assay on Tov112D it was -0.53% [at 6.55 µM] (inactive). Also, the activity, negative = cell killing in assay [1] (setting [3]) was -1.68% (inactive); in assay [1] (setting [4]) it was -4.29% (inactive); in assay [1] (setting [5]), 9.11% (inactive).

With `Cc1scc2c1N(C(=O)CN1CCN(C)CC1)c1ccccc1NC2=O`, the Potency result in the assay with OV90, in the assay with PA-1, in the assay on SKOV3, in the assay with Tov-21-G and in the assay with Tov112D was “inactive” in each case. For the same molecule, the activity, negative = cell killing was -11.6% (inactive) in assay [1] (setting [3]), 2.13% (inactive) in assay [1] (setting [4]), -22.7% (inactive) in assay [1] (setting [6]) and -12.1% (inactive) in assay [1] (setting [5]).

Regarding `CC(=O)OC(C)C[N+](C)(C)C` (centres undefined), the Potency entry with OV90, with PA-1, with SKOV3, in the assay with Tov-21-G and in the assay with Tov112D was “inactive” in each case. Also, the activity, negative = cell killing is 12% (inactive) in assay [1] (setting [7]), 6.44% (inactive) in assay [1] (setting [8]), -7.66% (inactive) in assay [1] (setting [9]) and -14.4% (inactive) in assay [1] (setting [10]).

Take `CCN(CC)CC(=O)Nc1c(C)cccc1C`: the Potency entry with OV90, in the assay with PA-1, in the assay with SKOV3, with Tov-21-G, with Tov112D and with astro was “inactive” throughout. The activity, negative = cell killing in assay [1] (setting [3]) is -12.8% (inactive); in assay [1] (setting [6]), 16.4% (inactive); in assay [1] (setting [5]), -29.2% (inactive).

Consider `COCCOC(=O)C1=C(C)NC(C)=C(C(=O)OC(C)C)C1c1cccc([N+](=O)[O-])c1` (centres undefined), for which the Potency result in the assay with OV90, with PA-1, in the assay on SKOV3, in the assay on Tov-21-G, in the assay with Tov112D and in the assay on astro was “inactive” each time. Besides, the values for the activity, negative = cell killing in assay [1] (setting [3]) and in assay [1] (setting [5]) were -4.05% (inactive) and -1.16% (inactive), respectively. Also, in assay [1] (tumour line A), the Potency is 14.1 µM (active).

For `CC(C)NCC(O)c1cc(O)cc(O)c1` (centres undefined), the Potency entry with OV90, in the assay with PA-1, with SKOV3, in the assay with Tov-21-G, in the assay on Tov112D and in the assay with astro was “inactive” throughout. In addition, the activity, negative = cell killing was -18.9% (inactive) in assay [1] (setting [3]), 17.6% (inactive) in assay [1] (setting [4]) and -22.7% (inactive) in assay [1] (setting [5]).

Turning to `CC(C)(Oc1ccc(CCNC(=O)c2ccc(Cl)cc2)cc1)C(=O)O`, the Potency entry with OV90, in the assay on PA-1, in the assay on SKOV3, with Tov-21-G, in the assay on Tov112D and in the assay with astro was “inactive” throughout. Moreover, the activity, negative = cell killing in assay [1] (setting [7]) was 15.6% (inactive); in assay [1] (setting [8]) it was -6.51% (inactive); in assay [1] (setting [9]), 0.604% (inactive); in assay [1] (setting [10]), -25.9% (inactive). Further, the max response in assay [2] was -5.47% (inactive).

Turning to `O=C1CC2(CCCC2)CC(=O)N1CCCCN1CCN(c2ncccn2)CC1`, the Potency result in the assay with OV90, with PA-1, in the assay with SKOV3, in the assay on Tov-21-G, in the assay with Tov112D and with astro was “inactive” in each case. Further, the activity, negative = cell killing in assay [1] (setting [3]) was -25.4% (inactive); in assay [1] (setting [5]), -16.7% (inactive). In addition, the Potency in assay [1] (tumour line A) was 5.01 µM (active).
